Sampled rows, rich in hits. Any-hit rate of the full collection: about 0.92%.
B2AR arrestin – qHTS assay of beta-arrestin-biased ligands of beta2-adrenergic receptor | beta-arrestin recruitment to beta2AR, cell-based reporter | Potency, µM (titrated, usually from 46.1 µM), without a hit: at the top dose activation, hits mostly activators | hit rate 0.02% among 330,000 | AID 492947, 2010;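 note: potency is the fitted concentration of half-maximal effect; 0% = DMSO controls and full agonism = EC100 isoproterenol or metaproterenol; nearly all actives have a fitted effect of over 65% in size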
Target sequence (P07550 whole entry, looked up): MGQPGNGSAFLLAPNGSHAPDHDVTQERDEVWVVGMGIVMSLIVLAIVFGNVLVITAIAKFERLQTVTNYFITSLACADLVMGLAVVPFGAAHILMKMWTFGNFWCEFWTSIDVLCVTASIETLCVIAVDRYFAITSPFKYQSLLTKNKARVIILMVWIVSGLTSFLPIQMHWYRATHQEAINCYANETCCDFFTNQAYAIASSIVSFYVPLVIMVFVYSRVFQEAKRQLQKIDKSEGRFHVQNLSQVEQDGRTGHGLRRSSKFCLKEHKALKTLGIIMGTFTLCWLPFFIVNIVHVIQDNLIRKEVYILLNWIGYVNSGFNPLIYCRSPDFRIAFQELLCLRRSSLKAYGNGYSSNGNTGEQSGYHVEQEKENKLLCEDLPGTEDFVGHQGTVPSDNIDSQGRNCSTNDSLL
Coupling enz – qHTS Assay for Inhibitors of Fructose-1,6-bisphosphate Aldolase from Giardia Lamblia: Coupling assay counterscreen; coupling enzyme system counterscreen, AmpLite Red fluorescence; activity change, negative = inhibition, % at 58.2 µM, hits read low; hit rate 0.67% among 290,000; AID 2472, 2010; in the data active = activity change below about -30%; note: % is set by controls: 0 for no effect and ±100 for the full control effect
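Final compound at 57.5 uM, incubated 10 min at RT with coupling enzyme reagent (glyceraldehyde-3-phosphate), then 20 min with substrate and AmpLite Red detection. Fluorescence read at 525/598 nm; tests interference with the coupling assay, not aldolase inhibition.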
GALK inhibitor – qHTS Assay for Inhibitors of Human Galactokinase (GALK) | Purified GALK, Kinase-Glo residual ATP luminescence | P51570 | Potency, µM (highest dose often 57.5 µM), for the others: at the highest dose activity change, negative = inhibition, hits mostly inhibitors | hit rate 0.007% among 270,000; note: potency is the fitted concentration of half-maximal effect; % is set by controls: 0 for no effect and ±100 for the full control effect
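Human GALK (5 nM) with 35 uM ATP and 100 uM galactose in 20 mM HEPES pH 8.0, 5 mM MgCl2, 60 mM NaCl, 1 mM DTT, 0.01% BSA. After 1 h at room temperature, leftover ATP was read by Kinase-Glo Plus luminescence.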
Giardia kill – Small Molecules that selectively kill Giardia lamblia: qHTS | Giardia lamblia trophozoite viability | activity change, % at 7.66 µM, hits read low | hit rate 0.15% among 340,000; in the data active = activity change below about -80%; inconclusive = between about -30% and that limit;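 note: parasites exposed to compound for two days anaerobically before the ATP read; % is set by controls: 0 for no effect and ±100 for the full control effect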
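Luminescence from cellular ATP indicates surviving trophozoites (100 cells/well) following 48 hrs anaerobic compound treatment at 37 deg C; signal develops 15-30 min at room temperature.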
uPA surface inh – qHTS for Inhibitors of Cell Surface uPA Generation | cell surface uPA generation assay, qHTS | Potency, µM (titrated, usually from 38.3 µM), for inactives: top-dose activity change, negative = inhibition, actives largely listed as inhibitors | hit rate 0.31% among 330,000; active = well fitted inhibition curve with a large enough effect; inconclusive = small, poorly fitted or top-dose-only effect; inactive = no such curve, though single readings can be large or run the other way; tested in mouse RAW 264.7 cells; note: potency is the fitted concentration of half-maximal effect; % is set by controls: 0 for no effect and ±100 for the full control effect; nearly all actives have a fitted effect of over 55% in size
miR-21 act – qHTS Assay for Modulators of miRNAs and/orActivators of miR-21; HeLa miR-21 FLuc reporter, luciferase, 48 h; Potency, µM (doses to about 38.3 µM), for inactives: at the top dose activity change, positive = activation, actives largely listed as activators; 340,000 tested, under 10 active; AID 2288, 2010;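 note: % of control where 0% means no effect; miR-21 action dims this reporter so a rising signal means less miR-21 action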
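HeLa cells endogenously expressing miR-21, stably carrying CMV-driven firefly luciferase with a downstream miR-21 binding site, 2000 cells/well. Titrations up to approximately 40 uM, 48 hours; luciferase luminescence read.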
* hit, by the source's call; ? = inconclusive; · = not tested or not shown; ! = not active in a repeat. Unless noted, calls come from the whole dose curve; as a rule, active = well fitted curve in the direction sought with a large enough effect; inconclusive = small, poorly fitted or top-dose-only effect, or another doubt; inactive = no such curve, though single readings can be large; an effect the other way counts as inactive or inconclusive.

SMILES	B2AR arrestin	Coupling enz	GALK inhibitor	Giardia kill	uPA surface inh	miR-21 act
CCCCNc1c(-c2ccc(-c3ccc(OC)cc3)c(OC)c2)nc2ccccn12	-0.2%	·	·	-10.4	12.6µM*	·
Cc1ncc([N+](=O)[O-])n1CCOC(=O)c1ccccc1	-0.8%	4.0	-1.9%	-99.8*	-6.3%	-2.9%
CCOC(=O)c1cccc(NC(=O)CC(c2cc(OC)c(OC)c(OC)c2)N2Cc3ccccc3C2=O)c1 (stereo unspecified)	·	·	·	·	·	-0.7%
O=C(Nc1ccc2nc(-c3ccco3)c(-c3ccco3)nc2c1)NC1CC1	-0.3%	-37.2*	1.3%	-13.9	-3.3%	-17.2%
O=C(Nc1cccc(NC(=O)c2cc([N+](=O)[O-])ccc2Cl)n1)c1cc([N+](=O)[O-])ccc1Cl	·	·	·	-25.6	8.91µM*	·
CCCCN(CCCNC(=O)CN1N=C(c2ccccc2)CCC1=O)c1ccccc1	·	·	·	·	·	1.1%
COCCOC(=O)c1[nH]c2c(c1C)C(=O)CC(c1ccco1)C2 (stereo unspecified)	-0.1%	-1.7	2.7%	6.5	1µM*	22.2%
CN(C)c1ccc(-c2noc(C3CC(=O)N(c4ccc5c(c4)OCCO5)C3)n2)cc1 (stereo unspecified)	·	·	·	·	·	5.6%
Cc1ccc(CCNC(=O)CCCc2nnc3n(C)c(=O)c4sccc4n23)cc1	·	·	·	·	·	9.2%
Cc1ccc(C#CC2C=CC(Oc3ccc4c(c3)OCO4)C(CO)O2)c(C)c1 (stereo unspecified)	·	2.3	·	·	·	·
CC(=O)NC(c1ccccc1)c1cc(Cl)c2cccnc2c1O (stereo unspecified)	?	-5.9	5.9%	1.6	-16.8%	20.2%
O=S(=O)(c1ccc(Cl)c(NC(=S)Nc2cccc(O)c2)c1)N1CCOCC1	-0.7%	-1.8	-0.2%	3.4	0.5%	-4.6%
Cc1nn(-c2ccccc2)c2c1C1(C(=O)N(C(C)C)c3ccccc31)C(C#N)=C(N)O2 (stereo unspecified)	-0.4%	-55.0*	1.9%	-4.5	-0.5%	6.7%
O=c1c2ccccc2nc(/C=C/c2ccc([N+](=O)[O-])cc2)n1CCCO	0.0%	1.1	-4.6%	-6.3	2.3%	-1.0%
O=S(=O)(Nc1cccc2cccnc12)c1ccc(Br)s1	·	-19.3	·	·	·	·
O=C1c2ccccc2-c2onc3ccc(N4CCCC4)c1c23	-0.9%	-49.9*	6.4%	28.1	?	16.1%
O=C(NCCCc1nc2ccccc2n1CCCCOc1ccccc1)C1CCCCC1	·	·	·	-3.5	·	·
COc1ccc2c(c1)CCc1cn3nc(C)cc3nc1-2	0.5%	-45.5*	9.5%	-17.2	-11.5%	-5.3%
Cc1ncc([N+](=O)[O-])n1CCOC(=O)NC(NCc1cccnc1)C(Cl)(Cl)Cl (stereo unspecified)	-0.9%	4.1	-0.4%	-92.2*	9.9%	-2.8%
COCCN1C(=O)N[C@@H](c2cccc(C(F)(F)F)c2)C(C(C)=O)=C1C	·	1.1	·	·	·	·
CCCCS(=O)(=O)Nc1ccc2cn[nH]c2c1	0.1%	-35.9*	1.0%	8.7	5.8%	-5.0%
O=C1C(=O)c2ccc(-c3ccccc3)cc2-c2ccccc21	-0.3%	-72.5*	?	-0.8	-9.1%	-7.5%
Cc1ccc(/C=N/NC(=O)CSc2nc3ccccc3n2C)s1	-0.9%	-32.4*	·	-3.2	0.3%	-15.2%
COc1ccc(-c2ccc3c(c2)S(=O)(=O)c2cccc(C(=O)N4CCN(C5CCCCC5)CC4)c2C3=O)cc1OC	0.3%	·	·	?	3.16µM*	·
CSCCOC(=O)c1[nH]c2c(c1C)C(=O)CC(c1ccco1)C2 (stereo unspecified)	-0.4%	0.2	0.1%	-3.0	?	19.3%
CC(N)COC(=O)C(CCCCN)NC(=O)Cc1c(-c2ccc3ccccc3c2)[nH]c2c1ccc1ccccc12 (stereo unspecified)	·	2.8	·	·	·	·
O=C(Nc1ccc2c(c1)OCCO2)NC1(C(F)(F)F)Oc2ccccc2O1	0.0%	-8.7	1.6%	15.4	2.51µM*	-2.6%
CCCCC(=O)NC(c1cccs1)c1cc(Cl)c2cccnc2c1O (stereo unspecified)	0.1%	0.0	1.1%	9.9	?	?
O=c1oc2ccccc2cc1-c1cn2cc(Cc3ccccc3F)sc2n1	·	·	·	·	·	-16.5%
